{"source": "PubChem BioAssay AID686979", "about": "(National Center for Advancing Translational Sciences (NCATS), 2013)", "note": "Out of some 420,000 compounds screened, about 50,000 (12%) were called active. Where a call stands in place of a potency, no number is given. Roughly 26% stayed inconclusive and do not appear here. Calls come from the whole dose curve; as a rule, active = well fitted inhibition curve with a large enough effect; inconclusive = small, poorly fitted or top-dose-only effect; inactive = flat fitted curve, though single readings scatter. Only a selection was taken, and actives are over-represented in it overall. Potency is the fitted concentration of half-maximal effect."}
{"assay": "qHTS for Inhibitors of human tyrosyl-DNA phosphodiesterase 1 (TDP1): qHTS in cells in presence of CPT; note: nearly all actives have a fitted effect of over 55% in size", "details": "chicken DT40 Tdp1-/-;hTDP1 cells + 20 nM CPT, ATP luminescence, 48 h; series mostly up to 46.2 µM", "summary_of_the_method": "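Cell growth measured by CellTiter-Glo luminescence after a minimum 48 h, 37 C compound exposure with 20 nM CPT in Tdp1-knockout DT40 cells stably expressing hTDP1, seeded 400/well; qHTS titration format.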"}
{"smiles": "COc1ccc(N(CC(=O)N2CCCCCC2)S(=O)(=O)c2ccccc2)cc1", "Potency": "inactive"}
{"smiles": "C=CCc1cc(C)ccc1OCCCn1ccnc1", "Potency": "inactive"}
{"smiles": "c1ccc(-c2cc(-c3nnc4sc(-c5ccccn5)nn34)[nH]n2)cc1", "Potency": "11.6 µM (active)"}
{"smiles": "Cc1ccc(S(=O)(=O)Nc2ccc3ncccc3c2)cc1", "Potency": "10.3 µM (active)"}
{"smiles": "O=C(NCc1cccnc1)c1cccnc1Sc1ccc(Cl)cc1", "Potency": "inactive"}
{"smiles": "CCn1c(/C=N/NC(=O)c2ccc(OC)cc2)nc2ccccc21", "Potency": "13 µM (active)"}
{"smiles": "O=C(Nc1ccccc1Cl)/C(Cl)=C(\\Cl)S(=O)c1ccccc1", "note": "(stereo unspecified)", "Potency": "0.164 µM (active)"}
{"smiles": "Cc1cc(N2CCOCC2)nc(-c2ccc(Br)cc2)n1", "Potency": "inactive"}
{"smiles": "CCc1nc2ccccc2c(C(=O)OC2CCCCC2=O)c1C", "note": "(stereo unspecified)", "Potency": "inactive"}
{"smiles": "Cc1cc(C)cc(OCC(=O)Nc2cc(NC(=O)COc3cc(C)cc(C)c3)cc(C(=O)O)c2)c1", "Potency": "inactive"}
{"smiles": "CCN(CC)S(=O)(=O)c1ccc(-c2cn3ccc(C)cc3n2)cc1", "Potency": "inactive"}
{"smiles": "COc1ccc(C)c(Cn2c(-c3nonc3N)nc3ccccc32)c1", "Potency": "2.59 µM (active)"}
{"smiles": "CSc1nc2nc3c(c(=O)n2[nH]1)CCC3", "Potency": "inactive"}
{"smiles": "CC(C)Nc1ccc(-n2nc3ccccc3[n+]2[O-])cc1", "Potency": "inactive"}
{"smiles": "CC1(C(=O)Nc2cccc3c2CCCC3)CCN1C(=O)CCc1ccc(Cl)cc1Cl", "note": "(stereo unspecified)", "Potency": "20.6 µM (active)"}
{"smiles": "OC(COCc1ccco1)CN1CCN(c2ccccc2)CC1", "note": "(stereo unspecified)", "Potency": "inactive"}
{"smiles": "CCN(C(=O)CSc1nnnn1-c1ccc(OC)cc1)C1CCS(=O)(=O)C1", "note": "(stereo unspecified)", "Potency": "inactive"}
{"smiles": "C=CCn1c(CCNC(=O)c2ccccc2F)nnc1SCC(=O)Nc1ccc(OC)cc1", "Potency": "inactive"}
{"smiles": "COc1cc2c(C(=O)O)c(C)n(C)c2c2ccccc12", "Potency": "inactive"}
{"smiles": "CCCCOc1ccc(C(=O)Nc2cccc(-c3nc4ccccc4o3)c2C)cc1", "Potency": "inactive"}
{"smiles": "CCOc1ccc(-n2c(SCC(=O)Nc3cc(C(=O)O)ccc3Cl)nc3ccccc3c2=O)cc1", "Potency": "inactive"}
{"smiles": "O=C(CCCn1c(SCC(=O)c2ccccc2)nc2ccccc2c1=O)NCC1CCCO1", "note": "(stereo unspecified)", "Potency": "16.4 µM (active)"}
{"smiles": "Nc1nonc1-n1nnc(C(=O)N/N=C/C2CCCCC2)c1-c1ccccc1", "Potency": "inactive"}
{"smiles": "O=C1NC(=O)C(c2ccc(Cl)cc2)N1", "note": "(stereo unspecified)", "Potency": "inactive"}
{"smiles": "CCCn1c(N)c(C(=O)CSc2nc3ccccc3c(=O)n2-c2ccc(OC)cc2)c(=O)[nH]c1=O", "Potency": "inactive"}
{"smiles": "COc1ccccc1CNC(=O)c1ccc(CS(=O)(=O)c2ccccc2)o1", "Potency": "inactive"}
{"smiles": "O=C(COC(=O)c1cccc(Cl)c1)NC(=O)NCc1ccccc1", "Potency": "inactive"}
{"smiles": "CC1(Cc2ccccc2C#N)C(=O)Nc2ccc(-c3ccc4[nH]ccc4c3)cc21", "note": "(stereo unspecified)", "Potency": "1.46 µM (active)"}
{"smiles": "CS(=O)(=O)N(CC(=O)N1CCc2ccccc2C1)c1ccc(Br)cc1", "Potency": "inactive"}
{"smiles": "COc1cc(NC(=S)NNC(=O)CC(C)C)c(OC)cc1Cl", "Potency": "inactive"}
{"smiles": "CCOCCCNC(=O)c1ccc(CS(=O)(=O)c2cccc(C(F)(F)F)c2)o1", "Potency": "inactive"}
{"smiles": "CCc1nccn1S(=O)(=O)c1cccc([N+](=O)[O-])c1", "Potency": "inactive"}
{"smiles": "O=C(O)c1cc(Cl)c(Cl)cc1C(=O)Nc1cccc2ncccc12", "Potency": "inactive"}
{"smiles": "CCCCC[C@@H]1C=C(C(=O)OCC)[C@H](c2ccccc2)N1S(=O)(=O)c1ccc(C)cc1", "Potency": "14.6 µM (active)"}
{"smiles": "Cc1cc(NC(=O)CSCc2nc(-c3cccc(Cl)c3)oc2C)no1", "Potency": "inactive"}
{"smiles": "CC1CCN(C(=O)CCNC(=O)c2ccccc2)CC1", "Potency": "inactive"}
{"smiles": "COCC(=O)N1CCCC(C(=O)c2ccc(C(F)(F)F)cc2)C1", "note": "(stereo unspecified)", "Potency": "inactive"}
{"smiles": "CCOc1ccccc1C(=O)Nc1ccc(S(=O)(=O)N2CCCCC2c2cccnc2)cc1", "note": "(stereo unspecified)", "Potency": "18.4 µM (active)"}
{"smiles": "COC(=O)C1=C(O)/C(=C/c2ccc(OCC(=O)Nc3ccccc3)cc2)N=C1C", "Potency": "inactive"}
{"smiles": "Cc1cc(NC(=O)CSc2nc(=O)cc(N)n2-c2ccc(F)cc2)no1", "Potency": "inactive"}
{"smiles": "CC(=O)Nc1ccc(NC(=O)CSc2nnc3c4cc(Br)ccc4n(C)c3n2)cc1", "Potency": "inactive"}
{"smiles": "CN(C)c1nc(-c2cccnc2)nc(-c2ccc(Cl)cc2)c1C#N", "Potency": "inactive"}
{"smiles": "Cc1ccc(N(C)C(=O)C2CCN(S(=O)(=O)c3ccc4c(c3)CCCN4C(=O)C3CCC3)CC2)cc1", "Potency": "23.1 µM (active)"}
{"smiles": "CN(C(=O)c1ccccn1)c1nnc(-c2ccccn2)s1", "Potency": "inactive"}
{"smiles": "Cc1cnc(-n2ncc(C(=O)N3CCN(C(C)C)CC3)c2-c2ccco2)nc1-c1ccc(F)cc1", "Potency": "inactive"}
{"smiles": "Cc1cccc(C(=O)OC(C)CN2CCCC2)c1", "note": "(stereo unspecified)", "Potency": "inactive"}
{"smiles": "NC(=O)CN1CCCC1c1ccc2c(c1)OCCO2", "note": "(stereo unspecified)", "Potency": "inactive"}
{"smiles": "O=C1c2ccccc2C(=O)N1c1cccc2ccccc12", "Potency": "inactive"}
{"smiles": "Cc1ccc2oc(C(=O)Nc3ccc(S(=O)(=O)N4CCCCCC4)cc3)cc(=O)c2c1", "Potency": "inactive"}
{"smiles": "Cc1ccccc1OCC(=O)Nc1ccc(N2CCN(C(=O)C(C)C)CC2)c(Cl)c1", "Potency": "13 µM (active)"}
{"smiles": "O=C(C1CCN(S(=O)(=O)c2cnc[nH]2)CC1)N1CCN(Cc2ccc3c(c2)OCO3)CC1", "Potency": "20.6 µM (active)"}
{"smiles": "CN(C(=O)COc1nnc(-c2cccs2)c(-c2cccs2)n1)c1ccccc1", "Potency": "23.1 µM (active)"}
{"smiles": "O=C(OCc1cc(Cl)ccc1OC(F)F)c1cccnc1", "Potency": "inactive"}
{"smiles": "COc1cc(C(=O)NCCOC(=O)c2cccc(N(C)C)c2)cc(OC)c1OC", "Potency": "inactive"}
{"smiles": "Cc1ccc(F)cc1NC(=O)N1CCCN(c2ccc(C(F)(F)F)cn2)CC1", "Potency": "inactive"}
{"smiles": "CCCCn1c(=O)c2oc3ccccc3c2n(CC(=O)Nc2ccccc2OC)c1=O", "Potency": "inactive"}
{"smiles": "CCn1ccnc1CN(C)C(=O)c1cc(COc2ccc(Cl)cc2OC)on1", "Potency": "inactive"}
{"smiles": "COCCC(=O)Nc1ccc2c(c1)CN(C(=O)CCOC)CC2", "Potency": "inactive"}
{"smiles": "O=C(N/C(=C\\c1ccc(O)cc1)C(=O)N1CCCCC1)c1ccccc1", "Potency": "inactive"}
{"smiles": "Cc1noc(C)c1-c1cc(NCc2cccnc2)ncn1", "Potency": "inactive"}
{"smiles": "COc1ccc(CCNC(=S)N2CCN(S(=O)(=O)c3ccc(F)cc3)CC2)cc1", "Potency": "inactive"}
{"smiles": "CCCCOP(=O)(c1ccc(N(C)C)cc1)C(O)c1cc(OC)ccc1OC", "note": "(stereo unspecified)", "Potency": "inactive"}
{"smiles": "COc1cc(OC)c(C(=O)N2CCCC2)cc1OC", "Potency": "inactive"}
{"smiles": "O=C(Nc1ccc(S(=O)(=O)Nc2ncccn2)cc1)C12CC3CC(CC(C3)C1)C2", "Potency": "inactive"}
{"smiles": "N#C/C(=C\\c1ccc(O)c(O)c1)C(N)=O", "Potency": "inactive"}
{"smiles": "Cc1ccccc1OCC(=O)NCC(=O)OCC(=O)c1ccc2ccccc2c1", "Potency": "inactive"}
